# Measured values: the supplement of paper PMC6089552
# Screen size: about 3,200 compounds; about 300 (9.4%) showed activity. The full list was thinned out, with actives kept by preference. A number with no mark means an inactive call.
# Test system: A673/TR/shEF
# Test: cell viability (LOESS-normalised, relative to median of negative controls) (log2 ratio); higher = more viable cells (less compound effect), active = hit call of the paper (over 3 MAD below the median)
# Details: treatment time: 72 h
# Method in brief: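 Viability of A673/TR/shEF Ewing sarcoma cells was determined by CellTiter-Glo luminescence. The cells, at 1,500 per well in 384-well plates, were grown with or without doxycycline from 24 h before compound addition to switch on EWS-FLI1 shRNA knockdown, then exposed for three days to library compounds at two or more concentrations or to DMSO controls. Signals were LOESS-corrected plate by plate, normalised to the negative-control median and log2-transformed.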
# [1] = 0.25 µM, library screen: screen1, EWS-FLI1 expression: high (no doxycycline)
# [2] = 0.25 µM, library screen: screen1, EWS-FLI1 expression: low (doxycycline-induced shRNA knockdown)
# [3] = 2.5 µM, library screen: screen1, EWS-FLI1 expression: high (no doxycycline)
# [4] = 2.5 µM, library screen: screen1, EWS-FLI1 expression: low (doxycycline-induced shRNA knockdown)
# [5] = 0.103 µM, library screen: screen3, EWS-FLI1 expression: high (no doxycycline)
# [6] = 0.103 µM, library screen: screen3, EWS-FLI1 expression: low (doxycycline-induced shRNA knockdown)
# [7] = 0.308 µM, library screen: screen3, EWS-FLI1 expression: high (no doxycycline)
# [8] = 0.308 µM, library screen: screen3, EWS-FLI1 expression: low (doxycycline-induced shRNA knockdown)
# [9] = 0.926 µM, library screen: screen3, EWS-FLI1 expression: high (no doxycycline)
# [10] = 0.926 µM, library screen: screen3, EWS-FLI1 expression: low (doxycycline-induced shRNA knockdown)
# [11] = 2.8 µM, library screen: screen3, EWS-FLI1 expression: high (no doxycycline)
# [12] = 2.8 µM, library screen: screen3, EWS-FLI1 expression: low (doxycycline-induced shRNA knockdown)
# [13] = 8.3 µM, library screen: screen3, EWS-FLI1 expression: high (no doxycycline)
# [14] = 8.3 µM, library screen: screen3, EWS-FLI1 expression: low (doxycycline-induced shRNA knockdown)
# [15] = 25 µM, library screen: screen3, EWS-FLI1 expression: high (no doxycycline)
# [16] = 25 µM, library screen: screen3, EWS-FLI1 expression: low (doxycycline-induced shRNA knockdown)
# [17] = 0.25 µM, library screen: screen2, EWS-FLI1 expression: high (no doxycycline)
# [18] = 0.25 µM, library screen: screen2, EWS-FLI1 expression: low (doxycycline-induced shRNA knockdown)
# [19] = 2.5 µM, library screen: screen2, EWS-FLI1 expression: high (no doxycycline)
# [20] = 2.5 µM, library screen: screen2, EWS-FLI1 expression: low (doxycycline-induced shRNA knockdown)
structure (smiles),measurement,setting,value
CC1=C2C(=CO[C@H](C)[C@H]2C)C(=O)C(C(=O)O)=C1O,cell viability (log2),[1],0.0243
same,cell viability (log2),[2],0.0421
same,cell viability (log2),[3],0.12
same,cell viability (log2),[4],0.0982
COc1ccc2nc([S@@+]([O-])Cc3ncc(C)c(OC)c3C)[nH]c2c1,cell viability (log2),[5],0.0353
same,cell viability (log2),[6],-0.0468
same,cell viability (log2),[7],0.00454
same,cell viability (log2),[8],2e-05
same,cell viability (log2),[9],-0.0308
same,cell viability (log2),[10],-0.0128
same,cell viability (log2),[11],-0.0416
same,cell viability (log2),[12],0.00305
same,cell viability (log2),[13],0.0504
same,cell viability (log2),[14],0.0301
same,cell viability (log2),[15],-0.0361
same,cell viability (log2),[16],-0.0116
Cc1c(OCC(F)(F)F)ccnc1C[S+]([O-])c1nc2ccccc2[nH]1 (configuration not stated),cell viability (log2),[5],0.0918
same,cell viability (log2),[6],0.101
same,cell viability (log2),[1],0.136
same,cell viability (log2),[2],0.0633
same,cell viability (log2),[17],0.166
same,cell viability (log2),[18],0.0843
same,cell viability (log2),[7],0.0516
same,cell viability (log2),[8],0.0264
same,cell viability (log2),[9],0.0709
same,cell viability (log2),[10],0.0884
same,cell viability (log2),[3],0.133
same,cell viability (log2),[4],0.126
same,cell viability (log2),[19],0.122
same,cell viability (log2),[20],0.0984
same,cell viability (log2),[11],0.0259
same,cell viability (log2),[12],0.0107
same,cell viability (log2),[13],-0.0254
same,cell viability (log2),[14],0.0817
same,cell viability (log2),[15],-0.241 (active)
same,cell viability (log2),[16],0.0393
COc1ccc2nc([S+]([O-])Cc3ncc(C)c(OC)c3C)[nH]c2c1 (configuration not stated),cell viability (log2),[5],0.0555
same,cell viability (log2),[6],0.0372
same,cell viability (log2),[7],-0.0266
same,cell viability (log2),[8],0.0199
same,cell viability (log2),[9],-0.0106
same,cell viability (log2),[10],0.0522
same,cell viability (log2),[11],-0.0439
same,cell viability (log2),[12],0.0389
same,cell viability (log2),[13],-0.0449
same,cell viability (log2),[14],0.0231
same,cell viability (log2),[15],-0.03
same,cell viability (log2),[16],-0.014
COC(=O)C[C@H]1C(C)(C)[C@@H](OC(C)=O)[C@@H]2CC3C4CC(=O)O[C@@H](c5ccoc5)[C@]4(C)CCC3[C@@]1(C)C2=O (some centres not stated),cell viability (log2),[1],0.0705
same,cell viability (log2),[2],0.0161
same,cell viability (log2),[3],0.14
same,cell viability (log2),[4],0.112
C=C1CCC(=O)C(C)CCC2C1CC2(C)C (configuration not stated),cell viability (log2),[1],0.0584
same,cell viability (log2),[2],-0.00925
same,cell viability (log2),[3],0.119
same,cell viability (log2),[4],-0.105
COc1ccc(-c2oc3cc(O[C@@H]4O[C@H](CO)[C@@H](O)[C@H](O)[C@H]4O)c(OC)c(O)c3c(=O)c2OC)cc1O,cell viability (log2),[1],0.0438
same,cell viability (log2),[2],0.127
same,cell viability (log2),[3],0.0949
same,cell viability (log2),[4],0.0982
O=C(O)C1CN(CCCP(=O)(O)O)CCN1 (configuration not stated),cell viability (log2),[17],0.0853
same,cell viability (log2),[18],0.0707
same,cell viability (log2),[19],0.0988
same,cell viability (log2),[20],0.109
CC[N+](CC)(CC)CC(=O)Nc1c(C)cccc1C,cell viability (log2),[17],0.105
same,cell viability (log2),[18],0.169
same,cell viability (log2),[19],0.0372
same,cell viability (log2),[20],0.0518
Cc1cccc(C)c1NC(=O)C[N+](C)(C)C,cell viability (log2),[17],0.174
same,cell viability (log2),[18],0.0998
same,cell viability (log2),[19],0.0786
same,cell viability (log2),[20],0.0656
CCN(CC)CC(=O)Nc1c(C)cccc1C,cell viability (log2),[5],0.148
same,cell viability (log2),[6],0.0138
same,cell viability (log2),[1],0.147
same,cell viability (log2),[2],0.00307
same,cell viability (log2),[17],0.111
same,cell viability (log2),[18],0.106
same,cell viability (log2),[7],0.0507
same,cell viability (log2),[8],0.127
same,cell viability (log2),[9],0.13
same,cell viability (log2),[10],0.0501
same,cell viability (log2),[3],0.157
same,cell viability (log2),[4],0.131
same,cell viability (log2),[19],0.0975
same,cell viability (log2),[20],0.0477
same,cell viability (log2),[11],0.00489
same,cell viability (log2),[12],0.0234
same,cell viability (log2),[13],0.0246
same,cell viability (log2),[14],0.018
same,cell viability (log2),[15],-0.278 (active)
same,cell viability (log2),[16],0.0253
COC(=O)c1c(C)cc(OC(=O)c2c(C)cc(O)c(CO)c2O)c(C)c1O,cell viability (log2),[1],0.129
same,cell viability (log2),[2],0.0318
same,cell viability (log2),[3],0.139
same,cell viability (log2),[4],0.0883
Cc1cc(=O)c2c(O)c3c(cc2o1)OCC(C)CC3 (configuration not stated),cell viability (log2),[1],0.0148
same,cell viability (log2),[2],0.14
same,cell viability (log2),[3],0.0878
same,cell viability (log2),[4],0.127
C[C@]12CC[C@@H](O)C[C@H]1CC[C@@H]1[C@@H]2C(=O)C[C@@]2(C)[C@H]1CC[C@]2(O)C(=O)CO,cell viability (log2),[1],0.162
same,cell viability (log2),[2],0.116
same,cell viability (log2),[3],0.185
same,cell viability (log2),[4],0.0107
CN=C(N)NCCCC(N)C(=O)O (configuration not stated),cell viability (log2),[1],0.0723
same,cell viability (log2),[2],0.0246
same,cell viability (log2),[3],-0.0207
same,cell viability (log2),[4],-0.0108
CC(C)=CCCC(C)(O)C1CC=C(C)CC1 (configuration not stated),cell viability (log2),[1],0.0431
same,cell viability (log2),[2],-0.0174
same,cell viability (log2),[3],0.0996
same,cell viability (log2),[4],0.0501
